The record followed here is paper PMC8384837, “Expanding the binding specificity for RNA recognition by a PUF domain”.

One assay deals with PUM1 PUF domain R4-SRG (Homo sapiens, UniProt Q14671 828-1176, N971S;H972R;Q975G). The assay is described as follows: yeast three-hybrid, YBZ-1, SC-Leu-His + 0.5 mM 3-AT, 4 days. The settings on record: tags: N-Gal4 AD-HA kept; label: inside an RPR1-promoter hybrid RNA with tandem MS2 sites; ssRNA. A digest of the protocol:
(§1)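 Sequencing with Illumina followed PCR amplification of the repeat regions from transformants grown four days on SC-Leu (input) or SC-Leu-His + 0.5 mM 3-AT (selection). The transformants were strain YBZ-1 with a LexA–MS2 coat fusion and a HIS3 reporter, carrying Pumilio-1 PUF domain libraries and matching RNA elements. The interaction score is the log change in variant frequency from input to selection, computed in log2 with a pseudocount of 1 for absent variants.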
For the sequence “GGCUAGAACUAGUGGAUCCCCCGGCGCCCGGCGGCUCGAGCCCGGGUAAGUGUAUAUAGUCUGCAUGCCGCCGGGCGCCAUGCCUGCAGGUCGACUCUAGAAAACAUG”, the binding signal is 1.37 log2 enrichment (interaction score).
Same read-out and setting: the value for “GGCUAGAACUAGUGGAUCCCCCGGCGCCCGGCGGCUCGAGCCCGGGUAAGUGUAAAUAGUCUGCAUGCCGCCGGGCGCCAUGCCUGCAGGUCGACUCUAGAAAACAUG” was 4.42 log2 enrichment (interaction score).
As to “GGCUAGAACUAGUGGAUCCCCCGGCGCCCGGCGGCUCGAGCCCGGGUAAGUGUACAUAGUCUGCAUGCCGCCGGGCGCCAUGCCUGCAGGUCGACUCUAGAAAACAUG”, the binding signal is 0.54 log2 enrichment (interaction score).

The target in another assay is T1, PUM1 PUF domain R6-VFK (Homo sapiens, UniProt Q14671 828-1176, N1043V;Y1044F;Q1047K).
T1 sequence: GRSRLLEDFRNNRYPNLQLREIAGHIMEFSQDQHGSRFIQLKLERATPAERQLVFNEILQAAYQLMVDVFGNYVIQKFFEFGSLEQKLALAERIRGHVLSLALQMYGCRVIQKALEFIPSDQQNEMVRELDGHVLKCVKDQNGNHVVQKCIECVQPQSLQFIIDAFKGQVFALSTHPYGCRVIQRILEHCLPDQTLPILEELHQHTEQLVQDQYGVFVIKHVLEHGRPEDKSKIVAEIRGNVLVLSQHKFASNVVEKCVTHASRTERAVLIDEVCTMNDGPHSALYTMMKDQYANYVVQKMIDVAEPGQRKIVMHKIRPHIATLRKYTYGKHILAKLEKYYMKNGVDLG
The assay is described as above. The settings on record: tags: N-Gal4 AD-HA kept; label: inside an RPR1-promoter hybrid RNA with tandem MS2 sites; ssRNA. The method, boiled down: as §1
Regarding “GGCUAGAACUAGUGGAUCCCCCGGCGCCCGGCGGCUCGAGCCCGGGUAAGUGUAAAUAGUCUGCAUGCCGCCGGGCGCCAUGCCUGCAGGUCGACUCUAGAAAACAUG”, the binding signal was 3.04 log2 enrichment (interaction score).
On the same count and under the same terms, with “GGCUAGAACUAGUGGAUCCCCCGGCGCCCGGCGGCUCGAGCCCGGGUAAGUGCAAAUAGUCUGCAUGCCGCCGGGCGCCAUGCCUGCAGGUCGACUCUAGAAAACAUG” the figure was 1.94 log2 enrichment (interaction score); with “GGCUAGAACUAGUGGAUCCCCCGGCGCCCGGCGGCUCGAGCCCGGGUAAGUGAAAAUAGUCUGCAUGCCGCCGGGCGCCAUGCCUGCAGGUCGACUCUAGAAAACAUG”, 8.43 log2 enrichment (interaction score).
